Sampled rows, rich in hits. Any-hit rate of the full collection: about 4.1%.
hcDAF-12 act: activates DAF-12 receptor from parasite H. contortus; 1.4% of 370,000 active; AID 652067; activation, % at 6.8 µM; HEK293 hcDAF-12 lit1-tk-luc reporter, luminescence; 0% DMSO, 100% Δ7-dafachronic acid;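 active = activation above the mean of all tested compounds plus 3 SD, cut at about 5.5% in these data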
hgDAF-12 ag: hgDAF-12 agonism, primary luciferase screen; HEK293 GAL4-hgDAF12 UAS-luciferase reporter, agonist luminescence; normalized to butyrate control; activation, % at 6.8 µM; 1.8% of 370,000 active;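 active = activation above a cutoff set at the mean of all screened compounds plus 3 SD, cut at about 10% in these data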
ssDAF-12 act: activates DAF-12 receptor from parasite S. stercoralis; 1% of 370,000 active; activation, % at 6.8 µM; HEK293 ssDAF-12/GRIP1 lit1-tk-luc reporter, luminescence; % of 3 µM dafachronic acid response;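 active = activation above the mean over all tested compounds plus 3 SD, cut at about 0.9% in these data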
DAX1 inh-1: DAX1 (NR0B1) inhibition, primary screen. 1.1% of 370,000 active. inhibition, % at 6.8 µM. AID 652010. HEK293T StAR-luciferase reporter, SF-1/DAX-1 repression relief;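 active = inhibition above the mean over all tested compounds plus 3 SD, cut at about 3.6% in these data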;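 also: higher inhibition means more luminescence from relief of DAX-1 repression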
DAX1 inh-2: inhibitors of human orphan nuclear receptor DAX1 (NR0B1). inhibition, % at 6.75 µM. HEK293 Gal4-DAX1 luciferase reporter, luminescence. 0.99% of 340,000 active. P51843;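 active = inhibition above the mean over all tested compounds plus 3 SD, cut at about 4.2% in these data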;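 also: inhibition shows as a rise in luminescence from relieved DAX1 repression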
hgDAF12 ag: confirmation of H. glycines DAF-12 agonists. 80% of 3,300 active. HEK293 GAL4-hgDAF12 luciferase reporter, agonist mode; percent of butyrate response. activation, % at 6.8 µM. shares compounds with hgDAF-12 ag;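 active = mean activation over triplicate wells above the hit cutoff derived from the earlier primary screen, cut at about 11% in these data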
LXR ag 2: activates human LXR-beta, counter-screen for DAF-12 agonists; shares compounds with hgDAF-12 ag; HEK293 Gal4-LXR luciferase reporter, 24 h; activation, % at 6.8 µM; 3,300 tested, under 10 active; AID 743051;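 active = mean activation of the triplicate above a set limit carried over from the primary screen, none filed active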
Target sequence (P55055 whole entry, looked up, the tested form may be a part): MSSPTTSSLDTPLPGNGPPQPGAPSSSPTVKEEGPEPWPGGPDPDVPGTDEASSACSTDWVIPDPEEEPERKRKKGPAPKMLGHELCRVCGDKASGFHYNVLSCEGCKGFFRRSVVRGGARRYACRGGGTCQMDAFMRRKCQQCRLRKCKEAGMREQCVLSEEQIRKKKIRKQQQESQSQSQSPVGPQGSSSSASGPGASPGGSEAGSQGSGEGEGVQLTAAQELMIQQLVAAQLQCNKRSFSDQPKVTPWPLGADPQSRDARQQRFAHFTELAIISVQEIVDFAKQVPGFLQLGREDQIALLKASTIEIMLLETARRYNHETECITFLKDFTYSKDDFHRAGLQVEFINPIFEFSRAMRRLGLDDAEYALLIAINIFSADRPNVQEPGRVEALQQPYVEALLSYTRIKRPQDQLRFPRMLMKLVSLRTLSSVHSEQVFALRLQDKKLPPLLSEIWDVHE
Large screens that a line does not name were inactive (follow-up assays come after a bar, where shown).

Cc1ccc(S(=O)(=O)n2ccc(-c3c(-c4ccccc4)noc3C)n2)cc1	none (no result: DAX1 inh-2)
O=C(Nc1ccc(Cl)cn1)c1cccc(F)c1	hgDAF-12 ag 17 | hgDAF12 ag 17 | LXR ag 2 inactive
CCCOc1ccc(-c2c(=O)n(O)c3ccccc3[n+]2[O-])cc1	hcDAF-12 act 6.2, hgDAF-12 ag 20, DAX1 inh-1 4.5 | hgDAF12 ag 13 | LXR ag 2 inactive
COc1ccccc1OCC(=O)Nc1nc(C)c(C)s1	hgDAF-12 ag 13.7 | hgDAF12 ag 12.2 | LXR ag 2 inactive
O=C(CCc1ccccc1)N[C@H]1[C@@H](OC(=O)c2ccco2)CCC[C@]12C(=O)N(Cc1ccccc1)c1ccccc12	none (no result: DAX1 inh-2)
CSc1nsc(SCC(=O)Nc2ccc(C(C)=O)cc2)n1	hcDAF-12 act 12, hgDAF-12 ag 14, ssDAF-12 act 1.0 | hgDAF12 ag 21 | LXR ag 2 inactive
COc1ccccc1C(=O)OCCc1ccccc1	hcDAF-12 act 6.2, hgDAF-12 ag 17, ssDAF-12 act 0.9 | hgDAF12 ag 11 | LXR ag 2 inactive
C=CCN1C=CC(=C/C=C(/C#N)C(=O)OCC)C=C1	hcDAF-12 act 5.6, hgDAF-12 ag 16 | hgDAF12 ag 16 | LXR ag 2 inactive
Cc1ccc(NC2CC(=O)N(c3ccc(C)cc3)C2=O)cc1 (centres undefined)	none
Cc1nc2c(ccc3nc(NC(=O)C4CC4)sc32)s1	hgDAF-12 ag 14.8 | hgDAF12 ag 12.3 | LXR ag 2 inactive
Cc1cccc(C)c1NC(=O)Cn1nnc(-c2ccncc2)n1	none (no result: DAX1 inh-2)
COC(=O)[C@@H]1N=C(c2ccc(OC)cc2)O[C@]12C(=O)N(Cc1cn(Cc3ccccc3)nn1)c1cccc(Cl)c12	none (no result: DAX1 inh-2)
CNC(=O)c1c(NC(=O)C2=COCCO2)sc2c1CCC(C)C2 (centres undefined)	none
CN(Cc1ccccc1)S(=O)(=O)c1cccc(C(=O)OCc2ccccc2Cl)c1	none (no result: DAX1 inh-2)
CCCCCCCCN1C(=O)[C@@H](CC(=O)NCCCN2CCCC2=O)C[C@@]2(C(=O)OC)C1=C[C@H](C1CCCC1)O[C@@H]2C	none (no result: DAX1 inh-2)
O=C(NC1CCCC1)C1CCN(S(=O)(=O)c2ccc3[nH]c(=O)oc3c2)CC1	none (no result: DAX1 inh-2)
CCOc1ccc(C(=O)N2CCCC2)cc1	none
COC(=O)C[C@@H]1CC[C@H]2[C@@H](COc3ccc(NC(=O)c4cc(C)on4)cc3C(=O)N2C)O1	none (no result: DAX1 inh-2)
Oc1oc(-c2ccccc2)nc1/C=N/c1ccccn1	hgDAF-12 ag 16.1 | hgDAF12 ag inactive | LXR ag 2 inactive
COc1ccccc1/C=C/c1nc(C#N)c(N(C)C)o1	hcDAF-12 act 5.8, hgDAF-12 ag 15 | hgDAF12 ag 14 | LXR ag 2 inactive
Cc1csc2nc(CSc3nc4ccccc4o3)cn12	hgDAF-12 ag 13 | hgDAF12 ag inactive | LXR ag 2 inactive
CCc1ccc(-c2cc(C(=O)N/N=C/c3ccco3)[nH]n2)cc1	hgDAF-12 ag 14 | hgDAF12 ag inactive | LXR ag 2 inactive
Cc1noc(C)c1S(=O)(=O)N1CCCc2nc(-c3ccc(Br)cc3)ccc21	none (no result: DAX1 inh-2)
Cc1cc(O)ccc1Nc1cc(-c2cccc(N(C)C)c2)ncn1	hcDAF-12 act 5.8, hgDAF-12 ag 14, DAX1 inh-1 4.2 (no result: DAX1 inh-2) | hgDAF12 ag 18 | LXR ag 2 inactive
CNS(=O)(=O)c1cc(NC(=O)c2cccc3cccnc23)ccc1C	none
CC(=O)c1ccc(NC(=O)C2CC(=O)N(Cc3ccccc3)C2)cc1 (centres undefined)	hgDAF-12 ag 14 | hgDAF12 ag inactive | LXR ag 2 inactive
CN1C(=O)c2cc(NC(=O)Cc3cccs3)ccc2OC[C@@H]2O[C@@H](CC(=O)N[C@H]3CCN(Cc4ccccc4)C3)CC[C@@H]21	none (no result: DAX1 inh-2)
FC(F)(F)c1cccc(-c2nc(-c3ccncc3)no2)c1	none
COc1ccc(NC(=O)c2cccc(OS(=O)(=O)N(C)C)c2)cc1	hgDAF-12 ag 16.8 | hgDAF12 ag 11.6 | LXR ag 2 inactive
CC(C)c1[nH]nc2c1C(c1ccccc1)N(c1ccccc1)C2=O (centres undefined)	none (no result: DAX1 inh-2)
O=C(CC1CCCCC1)Nc1nc2ccccc2s1	hgDAF-12 ag 14 | hgDAF12 ag 17 | LXR ag 2 inactive
CCN(CC)CCOC(=O)c1ccc(NC(=O)c2cn(-c3ccccc3)nc2-c2cccs2)cc1	hgDAF-12 ag 15 | hgDAF12 ag inactive | LXR ag 2 inactive
Cc1ccc(C(=O)N/N=C\c2sccc2C)cn1	none
O=C(Nc1ccc2c(c1)OCO2)OC1CC2CC1[C@H]1CCCCN1[C@H]2Cc1ccccc1 (some centres undefined)	none (no result: DAX1 inh-2)
CCN(CC)C(=O)CC[C@@H]1CC[C@]2(CCCN(C(=O)c3ccco3)C2)O1	none (no result: DAX1 inh-2)
O=C(COc1c(Cl)cc(Cl)cc1Cl)N/N=C/c1ccc[nH]1	none (no result: DAX1 inh-1, DAX1 inh-2)
CC(C)Cc1ccc(/C=C/C(=O)N2CCCCC2)cc1	hgDAF-12 ag 15.5, DAX1 inh-1 4.5 | hgDAF12 ag 14.4 | LXR ag 2 inactive
C=CCN1C(=O)[C@@H](CC(=O)NCCc2ccccc2OC)[C@]2(C(=O)OCC)CCCCC/C=C/12	none (no result: DAX1 inh-2)
C=CCN=C1NC(c2ccc(Cl)cc2)C(C(=O)OC)=C(C)N1Cc1ccccc1C(F)(F)F (centres undefined)	none (no result: DAX1 inh-2)
COC(=O)c1ccc(OS(=O)(=O)N(C)C)cc1	hgDAF-12 ag 20.1 | hgDAF12 ag inactive | LXR ag 2 inactive
N/C(=N\OC(=O)COc1ccc(Cl)cc1Cl)c1ccncc1	hgDAF-12 ag 16.1, DAX1 inh-1 4.0, DAX1 inh-2 6.2 | hgDAF12 ag 21.3 | LXR ag 2 inactive
